A selection: hits, their analogues and other compounds. The true share with any hit is near 3%.
KDM5B inh = blocks human KDM5B histone demethylase activity; KDM5B demethylase, FDH-coupled NADH fluorescence (FDH is formaldehyde dehydrogenase); Potency, µM (top dose mostly 57.7 µM), actives largely listed as inhibitors; 220,000 tested, 2.6% active; AID 1347165; further: potency means the concentration at half of the fitted maximal effect; 0% is about no effect; nearly all actives have a fitted effect of over 70% in size
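qHTS format, multiple compound concentrations. Buffer 50 mM HEPES pH 7.5/0.01% Tween-20; 200 nM KDM5BΔAP final; 10 min compound preincubation; substrate-mix levels 12.5 µM peptide, 25 µM α-KG, 0.25 mM NAD⁺; 30 min RT; ΔRFU.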
SNCA expr inhib = inhibitors of alpha-synuclein (SNCA) gene expression; HEK-293 SNCA-luciferase knock-in, luminescence, 24 h; Potency, µM (series often up to 57.2 µM), for inactives: top-dose activity change, negative = inhibition, usual class: inhibitors; 140,000 tested, 0.17% active; AID 1671194;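 further: potency means the concentration at half of the fitted maximal effect; plate controls were DMSO cells for no effect and cell-free wells for full effect; nearly all actives have a fitted effect of over 45% in size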
IP6K1 inhibitor = inhibitors of human IP6K1; Q92551; IP6K1 kinase, ADP-Glo luminescence, 2 h; active compounds read low; activity change, % (series mostly up to about 58 µM); 140,000 tested, 0.81% active; in the data active means activity change below about -25%; further: on the % scale 0 is the no-effect control and ±100 the full control effect
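ADP-Glo luminescence measures ADP made by human IP6K1 during a 2 h RT reaction with ATP/IP6 (mix at 1.3 mM/130 uM); top library doses 57.5 and 19.1 uM final.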
HEK293 viab = counter-screen for SNCA expression inhibitors: cell viability; 150,000 tested, 0.12% active; AID 1671193; HEK-293-SNCA-luc viability, GF-AFC fluorescence, 24 h; Potency, µM (titrated, usually from 57.1 µM), for the others: at the highest dose activity change, negative = cytotoxicity, actives largely listed as cytotoxic;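 further: potency means the concentration at half of the fitted maximal effect; 0% = DMSO-treated cells and -100% = medium-only wells without cells; nearly all actives have a fitted effect of over 30% in size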
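HEK-293-SNCA-luc cells (1500/well) plated 24 h, then exposed 24 h to a dilution series; GF-AFC added 30 min at 37C, fluorescence 405/540 nm; normalised to medium-only and DMSO wells, Hill fit.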
* = called active by the depositor; i = inactive; ? = inconclusive; · = no result shown; [ ] = dose if it differs, or a comment. Unless noted, the call rests on the fitted dose curve; in most records, active means well fitted curve in the direction sought with a large enough effect; inconclusive means small, poorly fitted or top-dose-only effect, or another doubt; inactive means no such curve, though single readings can be large; an effect the other way counts as inactive or inconclusive.

SMILES	KDM5B inh	SNCA expr inhib	IP6K1 inhibitor	HEK293 viab
CCCOc1ccc(/C=C(/C#N)c2nc3ccccc3[nH]2)cc1Br	i	·	·	·
CCOc1ccc(-c2cc3c(=O)n(CCNC(=O)Cc4cccs4)ccn3n2)cc1	31.6µM*	30.1%	-8.7	-13.2%
Cc1nn2c(c1-c1ccccc1Oc1ccccc1)N(Cc1cccc(C(=O)O)c1)CCC2	?	?	6.0	-18.5%[87.6 µM]
CCOc1nccnc1NC1CCN(C(=O)c2cccn2C)CC1	28.2µM*	12.5%	-0.4	6.9%
COc1ccc(-c2cnc(Nc3ccc(CN4CCN(C)CC4)cc3)c3c2CCO3)cn1	?	87.4%[87.6 µM]	-23.5	?
N#Cc1ccc(COC(=O)c2ccc(N3CCOCC3)nc2)c(F)c1	i	·	·	·
NS(=O)(=O)c1ccc(N/N=C/c2ccc(Br)cc2)c([N+](=O)[O-])c1	i	·	·	·
Cc1noc(-c2cccs2)c1C(=O)NC(C)CCc1ccccc1 (stereo not drawn)	28.2µM*	-15.2%	1.5	-1.6%
COc1ccc(OC)c(CN2CCNc3cnc(-c4ccccc4)cc3C2)c1	31.6µM*	?	-14.0	?
COc1ccc(CC(=O)N[C@@H]2CN(C)C[C@H]2CN(C)C)cc1	i	6.5%	-16.7	-0.1%
Cc1cc(C)cc(NC(=O)CSc2nc3c(cnn3-c3ccc(F)cc3)c(=O)[nH]2)c1	i	-15.1%	-2.6	-6.0%
Cc1cn2nc(C(=O)NC3CCCC3)cc2c(N2CCCC2)n1	i	19.1%	-15.9	9.0%
CN1CC2(CCCN(Cc3cc4ccccc4o3)C2)OC1=O (stereo not drawn)	i	-21.6%	33.1	-1.2%
Cc1cn2nc(C(=O)NCc3ccccc3)cc2c(N(C)Cc2ccccc2)n1	31.6µM*	-25.6%	-5.3	-2.3%
CCc1ccc(CN2CCC(CNC(=O)c3ccc(C)nc3)C2)nc1 (stereo not drawn)	15.8µM*	18.8%	0.5	5.0%
COc1cccc(N2C(=O)NC(=NC3CCCC3)C23CCCN(CC2CCCCC2)C3)c1 (stereo not drawn)	i	?	-20.8	?
CC(=O)Nc1ccc(CN2C[C@@H](F)[C@@H](OCc3nc4ccccc4n3C)C2)cc1	31.6µM*	8.6%[87.6 µM]	-10.4	-0.3%[87.6 µM]
CN(C)c1ccc(C(=O)NC2CCCN(c3cc(-c4ccc(F)cc4)[nH]n3)C2)cc1 (stereo not drawn)	?	9.7%	2.9	-26.2%
O=C(NCc1ccccn1)[C@H]1CN(Cc2ccccc2)C[C@H]1C(=O)O	i	-16.3%	-0.1	13.9%
Cn1ncc2c(C(=O)NCCc3ccc(F)cc3)cc(-c3ccc(Cl)nc3)nc21	·	?	13.9	-19.1%
Oc1ccccc1CN1CCNc2cnc(-c3ccccc3)cc2C1	?	-14.9%[87.6 µM]	-22.2	-9.2%[87.6 µM]
CN1Cc2ccc(Nc3ccccc3)nc2C(C)(C(=O)NCc2ccc3c(c2)OCO3)C1 (stereo not drawn)	39.8µM*	-5.3%[87.6 µM]	7.1	-10.4%[87.6 µM]
c1cc(CN2CCNc3cc(-c4ccsc4)ncc3C2)ccn1	35.5µM*	7.4%[87.6 µM]	-15.8	9.1%[87.6 µM]
CCCCCCSC1=C(C#N)C(c2ccc(C)cc2)CC(=O)N1 (stereo not drawn)	i	·	·	·
Cc1ccc(Cl)cc1-n1nc(-c2c(C)nc3scc(CC(=O)NCCC(C)C)n3c2=O)cc1C	22.4µM*	-10.4%	6.3	?
SMILES	KDM5B inh	SNCA expr inhib	IP6K1 inhibitor	HEK293 viab
COc1cc2cc(CN3CCC[C@@H]3CO)c(-c3cccc(Cl)c3)nc2cc1OC	25.1µM*	-7.5%	0.0	-7.1%
COc1cccc(CC(=O)NCc2nnc3cc(-c4nc(C(C)C)no4)ccn23)c1	28.2µM*	-2.0%	1.0	1.4%
Cc1noc(-c2cccs2)c1C(=O)NCCC(c1ccccc1)c1ccccc1	35.5µM*	-20.9%	-19.7	-2.4%
CCn1c(CO)nnc1C1CC(NC(=O)c2nc(-c3ccccc3)[nH]c2C)C1 (stereo not drawn)	i	-0.8%	23.2	3.2%
O=C(NCc1cccnc1)c1nc(-c2ccc(F)cc2)c2ccccn12	28.2µM*	2.9%	21.7	1.4%
COC(=O)N1CCC2(C1)C(=O)N(CCc1ccccc1)c1ccccc12 (stereo not drawn)	i	-4.6%	12.7	?
Cc1noc(-c2ccn3c(CNC(=O)c4nccc5ccccc45)nnc3c2)n1	31.6µM*	29.7%	6.8	-3.1%
CN(C)C[C@@H]1CN(c2ncccn2)C[C@H]1NC(=O)c1ccnn1C	28.2µM*	?	6.8	-3.5%
COCCNC(=O)c1nc(-c2ccc(Cl)cc2)c2ccccn12	35.5µM*	-1.3%[87.6 µM]	0.0	-12.3%[87.6 µM]
Cc1nc(C)c(C(=O)N2CCC3(CC2)CN(c2ncccn2)CC3CO)s1 (stereo not drawn)	25.1µM*	2.3%	-0.9	3.5%
COc1cc(-c2ccc(C)cc2)nc2ccc(C(=O)N3CCCC3)cc12	i	·	·	·
O=C(c1cc2c(s1)CN(C1CCCC1)C2)N1CCCN(c2ncccn2)CC1	6.31µM*	1.1%	8.0	-12.1%
COc1ccccc1Nc1ccnc(N2CCCC(C(=O)NCC3CC3)C2)n1 (stereo not drawn)	·	-12.8%	-6.9	-5.5%[12.5 µM]

Compound activity from PubChem.
